molecular target: T1, GST-Nv-NF-kB (Ser allele) (Nematostella vectensis, UniProt A7UNT2 2-411); experiment: protein-binding microarray (PBM); PBM: ~300 nM protein, 6 mM HEPES pH 7.8, 80 mM KCl, 0.5 mM EDTA, 0.5 mM EGTA, 6% glycerol, 35 ng/ul poly-dIdC, 1% milk, 1 h, room temperature; Ap Aiptasia and Nv Nematostella (sea anemones) / Co Capsaspora / Aq Amphimedon (sponge) / Dm Drosophila / Hu human; RHD is the Rel homology domain; high values mean tight binding; conditions: dsDNA, one strand shown
T1 sequence: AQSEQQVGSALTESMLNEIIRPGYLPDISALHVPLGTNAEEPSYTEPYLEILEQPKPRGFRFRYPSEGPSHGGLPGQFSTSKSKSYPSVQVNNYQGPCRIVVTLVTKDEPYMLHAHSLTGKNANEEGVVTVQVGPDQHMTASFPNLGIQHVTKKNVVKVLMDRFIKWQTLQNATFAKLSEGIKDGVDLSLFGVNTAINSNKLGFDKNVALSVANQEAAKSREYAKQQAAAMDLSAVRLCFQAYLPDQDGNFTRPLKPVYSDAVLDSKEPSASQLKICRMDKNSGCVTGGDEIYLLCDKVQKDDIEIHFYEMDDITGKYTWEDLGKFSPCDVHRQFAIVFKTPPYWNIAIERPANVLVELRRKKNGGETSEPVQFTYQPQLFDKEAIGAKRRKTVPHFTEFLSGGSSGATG

Sequence	binding signal [z-score]
CCGATTAACATCAGGAGGCCCCCTGATGTTAATCGGGTCTTGATTCGCTTGACGCTGCTG	1.79
CCGATTAACATCAGGACTACCCCTGATGTTAATCGGGTCTTGATTCGCTTGACGCTGCTG	1.61
CCGATTAACATCAGATTTCTCCCTGATGTTAATCGGGTCTTGATTCGCTTGACGCTGCTG	3.47
CCGATTAACATCAGGGGGTGATATGATGTTAATCGGGTCTTGATTCGCTTGACGCTGCTG	4.45
CCGATTAACATCAGGGAAATAACTGATGTTAATCGGGTCTTGATTCGCTTGACGCTGCTG	4.37
CCGATTAACATCAGGGAATTCACTGATGTTAATCGGGTCTTGATTCGCTTGACGCTGCTG	4.73
CCGATTAACATCAGGGACACCCCTGATGTTAATCGGGTCTTGATTCGCTTGACGCTGCTG	3.24
CCGATTAACATCAGAATATTCCCTGATGTTAATCGGGTCTTGATTCGCTTGACGCTGCTG	5.76
CCGATTAACATCAGGGAGCTACCTGATGTTAATCGGGTCTTGATTCGCTTGACGCTGCTG	1.68
CCGATTAACATCAGGGGACTATATGATGTTAATCGGGTCTTGATTCGCTTGACGCTGCTG	4.77
CCGATTAACATCAATTACCCCCCTGATGTTAATCGGGTCTTGATTCGCTTGACGCTGCTG	5.22
CCGATTAACATCATGCGGGAAAATGATGTTAATCGGGTCTTGATTCGCTTGACGCTGCTG	4.76
CCGATTAACATCAGAAGATTCCCTGATGTTAATCGGGTCTTGATTCGCTTGACGCTGCTG	3.95
CCGATTAACATCAAGCAACCCCCTGATGTTAATCGGGTCTTGATTCGCTTGACGCTGCTG	3.95

From PMC5700166
